Out of some 5,500 compounds screened, about 2,000 (36%) were called active. Roughly 18% stayed inconclusive and do not appear here. Rule as the data show it: active = normalized growth mostly below about 0.91 (no sharp cut-off); inconclusive = no clear call, values can overlap the other calls; inactive = mostly above about 0.92. Some of the results follow.
Test: chemical genetic growth profiling, strain panel (AID 1159580);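 also: tested at 20 µM; growth read once vehicle control cultures reached saturation at 30 °C; 1 = growth at the plate median or of vehicle wells; lower values mean less growth of the strain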
Conditions: growth OD

Measured: normalized growth

CC(C)CC(N(C)C)C1(c2ccc(Cl)cc2)CCC1 (configuration not stated)
inactive: S. cerevisiae deletion strains, locus YJR075W, strain HOC1, hits give low values 0.995 | S. cerevisiae deletion strains, locus YKL009W, strain mrt4, hits give low values 1.03 | S. cerevisiae deletion strains, locus YKL068W, hits give low values 1.01 | S. cerevisiae deletion strains, locus YKL085W, strain MDH1 (second series), hits give low values 1.01 | S. cerevisiae deletion strains, locus YKL085W, strain MDH1, hits give low values 1.01 | S. cerevisiae deletion strains, locus YKL160W, strain elf1, hits give low values 1.02 | S. cerevisiae deletion strains, locus YKL190W, strain CNB1, hits give low values 0.997 | S. cerevisiae deletion strains, locus YKR001C, strain vps1, hits give low values 1.02 | S. cerevisiae deletion strains, locus YKR026C, strain gcn3, hits give low values 1.01 | S. cerevisiae deletion strains, locus YKR091W, strain srl3, hits give low values 1.01 | S. cerevisiae deletion strains, locus YLL001W, strain dnm1, hits give low values 1.01 | S. cerevisiae deletion strains, locus YLL026W, hits give low values 1.01 | S. cerevisiae deletion strains, locus YLL041C, strain sdh2, hits give low values 1 | S. cerevisiae deletion strains, locus YLR027C, strain aat2, hits give low values 1.02 | S. cerevisiae deletion strains, locus YLR039C, strain RIC1, hits give low values 1.13 | S. cerevisiae deletion strains, locus YLR058C, strain SHM2, hits give low values 1.01 | S. cerevisiae deletion strains, locus YLR102C, strain apc9, hits give low values 1.01 | S. cerevisiae deletion strains, locus YLR113W, strain HOG1, hits give low values 0.995 | S. cerevisiae deletion strains, locus YLR221C, strain rsa3, hits give low values 0.994 | S. cerevisiae deletion strains, locus YLR258W, strain gsy2, hits give low values 1 | S. cerevisiae deletion strains, locus YLR262C, strain YPT6 (second series), hits give low values 1.05 | S. cerevisiae deletion strains, locus YLR262C, strain YPT6, hits give low values 1.11 | S. cerevisiae deletion strains, locus YLR268W, strain sec22, hits give low values 1.02 | S. cerevisiae deletion strains, locus YLR320W, strain mms22, hits give low values 0.989 | S. cerevisiae deletion strains, locus YLR330W, strain CHS5, hits give low values 1 | S. cerevisiae deletion strains, locus YLR342W, strain FKS1 (second series), hits give low values 1.01 | S. cerevisiae deletion strains, locus YLR342W, strain FKS1, hits give low values 1.01 | S. cerevisiae deletion strains, locus YLR357W, strain rsc2, hits give low values 1.01 | S. cerevisiae deletion strains, locus YLR370C, strain arc18, hits give low values 1.01 | S. cerevisiae deletion strains, locus YLR371W, strain rom2, hits give low values 1.01 | S. cerevisiae deletion strains, locus YLR384C, strain iki3, hits give low values 1.02 | S. cerevisiae deletion strains, locus YLR418C, strain cdc73, hits give low values 1.05 | S. cerevisiae deletion strains, locus YML016C, strain PPZ1, hits give low values 1.02 | S. cerevisiae deletion strains, locus YML032C, strain rad52, hits give low values 1.02 | S. cerevisiae deletion strains, locus YML120C, strain ndi1, hits give low values 1.01 | S. cerevisiae deletion strains, locus YML124C, strain tub3, hits give low values 1.01 | S. cerevisiae deletion strains, locus YMR058W, strain fet3, hits give low values 1.01 | S. cerevisiae deletion strains, locus YMR078C, strain ctf18, hits give low values 1.02 | S. cerevisiae deletion strains, locus YMR125W, strain sto1, hits give low values 0.979 | S. cerevisiae deletion strains, locus YMR129W, hits give low values 1.01 | S. cerevisiae deletion strains, locus YMR205C, strain PFK2, hits give low values 1.01 | S. cerevisiae deletion strains, locus YMR223W, strain ubp8, hits give low values 1.01 | S. cerevisiae deletion strains, locus YMR231W, strain pep5, hits give low values 0.989 | S. cerevisiae deletion strains, locus YMR263W, strain SAP30, hits give low values 0.999 | S. cerevisiae deletion strains, locus YMR307W, strain GAS1, hits give low values 1.01 | S. cerevisiae deletion strains, locus YNL067W, strain RPL9B, hits give low values 0.992 | S. cerevisiae deletion strains, locus YNL071W, strain lat1, hits give low values 1.01 | S. cerevisiae deletion strains, locus YNL128W, strain TEP1, hits give low values 0.987 | S. cerevisiae deletion strains, locus YNL153C, strain GIM3, hits give low values 1.01 | S. cerevisiae deletion strains, locus YNL183C, strain NPR1, hits give low values 0.972 | S. cerevisiae deletion strains, locus YNL209W, strain ssb2, hits give low values 0.996 | S. cerevisiae deletion strains, locus YNL233W, strain BNI4, hits give low values 1.01 | S. cerevisiae deletion strains, locus YNL248C, strain rpa49, hits give low values 0.997 | S. cerevisiae deletion strains, locus YNL250W, strain rad50, hits give low values 1 | S. cerevisiae deletion strains, locus YNL271C, strain bni1, hits give low values 1.02 | S. cerevisiae deletion strains, locus YNL298W, strain CLA4, hits give low values 1.02 | S. cerevisiae deletion strains, locus YNL307C, strain MCK1, hits give low values 1.03 | S. cerevisiae deletion strains, locus YNL322C, strain KRE1 (second series), hits give low values 1 | S. cerevisiae deletion strains, locus YNL322C, strain KRE1, hits give low values 1 | S. cerevisiae deletion strains, locus YNR049C, strain mso1, hits give low values 0.996 | S. cerevisiae deletion strains, locus YNR052C, strain pop2, hits give low values 1.01 | S. cerevisiae deletion strains, locus YOL006C, strain TOP1, hits give low values 1.03 | S. cerevisiae deletion strains, locus YOL012C, strain htz1 0.875 | S. cerevisiae deletion strains, locus YOL147C, strain pex11, hits give low values 1 | S. cerevisiae deletion strains, locus YOR001W, strain rrp6, hits give low values 1.02 | S. cerevisiae deletion strains, locus YOR061W, strain CKA2, hits give low values 1.01 | S. cerevisiae deletion strains, locus YOR069W, strain VPS5, hits give low values 0.992 | S. cerevisiae deletion strains, locus YOR070C, strain gyp1, hits give low values 0.997 | S. cerevisiae deletion strains, locus YOR080W, strain dia2, hits give low values 1.01 | S. cerevisiae deletion strains, locus YOR083W, strain WHI5, hits give low values 1 | S. cerevisiae deletion strains, locus YOR106W, strain vam3, hits give low values 1.03 | S. cerevisiae deletion strains, locus YOR136W, strain idh2, hits give low values 1.02 | S. cerevisiae deletion strains, locus YOR144C, strain elg1, hits give low values 1.02 | S. cerevisiae deletion strains, locus YOR184W, strain ser1, hits give low values 1.03 | S. cerevisiae deletion strains, locus YOR231W, strain MKK1, hits give low values 1.03 | S. cerevisiae deletion strains, locus YOR265W, strain rbl2, hits give low values 1.02 | S. cerevisiae deletion strains, locus YOR270C, strain vph1, hits give low values 0.991 | S. cerevisiae deletion strains, locus YOR290C, strain snf2, hits give low values 0.99 | S. cerevisiae deletion strains, locus YOR316C, strain cot1, hits give low values 1.01 | S. cerevisiae deletion strains, locus YPL051W, strain arl3, hits give low values 0.997 | S. cerevisiae deletion strains, locus YPL055C, strain LGE1, hits give low values 0.999 | S. cerevisiae deletion strains, locus YPL078C, strain atp4, hits give low values 1.02 | S. cerevisiae deletion strains, locus YPL106C, strain sse1, hits give low values 0.988 | S. cerevisiae deletion strains, locus YPL240C, strain hsp82, hits give low values 1.02 | S. cerevisiae deletion strains, locus YPL241C, strain CIN2, hits give low values 0.995 | S. cerevisiae deletion strains, locus YPL256C, strain CLN2, hits give low values 1.01 | S. cerevisiae deletion strains, locus YPR119W, strain clb2, hits give low values 1.01 | S. cerevisiae deletion strains, locus YPR141C, strain kar3, hits give low values 1.01 | S. cerevisiae deletion strains, locus YPR163C, strain tif3, hits give low values 1.02 | S. cerevisiae deletion strains, locus YPR167C, strain met16, hits give low values 1.02 | S. cerevisiae deletion strains, strain wtn01, hits give low values 1.03 | S. cerevisiae strains, strain wild type, hits give low values 0.98

From PubChem BioAssay AID1159580 (chemical genetic matrix, 2015)
